{"source": "PubChem BioAssay (NCI)", "note": "This is part of a sample that, as a whole, favours compounds with a hit. Of some 83,000 tested, about 20% had one in any assay.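 Activity criterion: percent growth below 10, measured after cells in 96-well plates were exposed to a single compound concentration for 48 hours.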 Active and inactive are the calls of the source.", "data": [{"test_system": "SK-OV-3 ovarian", "test": "NCI-60 one-dose screen, 48 h (100 = growth as untreated, 0 = no growth, -100 = all killed)", "details": "10 µM", "values": [{"smiles": "CSc1nc(S(C)(=O)=O)nc2[nH]c(=O)[nH]c12", "growth": "115% (inactive)"}, {"smiles": "CC1(C)N=C(N)N=C(N)N1c1cccc(C#N)c1", "growth": "82.9% (inactive)"}, {"smiles": "Nc1cc(-c2ccc(Cl)cc2)nn1-c1nc2ccccc2nc1Cc1ccccc1", "growth": "96.7% (inactive)"}, {"smiles": "O=C(N/N=C/c1cc([N+](=O)[O-])ccc1O)c1cccc2ccccc12", "growth": "41% (inactive)"}, {"smiles": "O=c1c(Br)ccc(Br)cc1Br", "growth": "112% (inactive)"}, {"smiles": "CC(=O)COc1ccc(Cl)cc1Cl", "growth": "122% (inactive)"}, {"smiles": "Cc1cn(-c2cc(F)cc(NC(=O)c3ccc(C)c(Nc4nccc(-c5cccnc5)n4)c3)c2)cn1", "growth": "2.64% (active)"}, {"smiles": "O=C(O)Cc1ccc(O)c(O)c1", "growth": "99.3% (inactive)"}, {"smiles": "O=C1/C(=C/c2cccc(F)c2)Cc2ccccc21", "growth": "108% (inactive)"}, {"smiles": "CCN1C(=O)CC(SC2CC(=O)N(CC)C2=O)C1=O", "note": "(stereo unspecified)", "growth": "103% (inactive)"}, {"smiles": "Cc1ccc(C2NC(=S)N3C(c4ccc(C)cc4)NC(=S)N23)cc1", "note": "(stereo unspecified)", "growth": "49% (inactive)"}, {"smiles": "COc1cc2nc(SCC(=O)Nc3cc(OC)c(OC)c(OC)c3)n(Cc3ccccc3)c(=O)c2cc1OC", "growth": "47.4% (inactive)"}, {"smiles": "Cc1c(C(N)=O)sc2c1c(=O)n(Cc1ccccc1)c1nnc(-c3ccc(Br)cc3)n21", "growth": "33.2% (inactive)"}, {"smiles": "Nc1nc(N)c(N)c(Nc2ccc(CCO)cc2)n1", "growth": "110% (inactive)"}, {"smiles": "CN(C)c1ccc(/C=N/NC(=O)c2cccc3ccccc23)c(Cl)c1", "growth": "16.9% (inactive)"}, {"smiles": "COc1ccc(-c2nn(-c3cccc(Cl)c3)cc2-c2c(C#N)c(N)n(N)c(=O)c2C#N)cc1", "growth": "95% (inactive)"}]}]}
